PubChem BioAssay
Calls of active or inactive are those of the source.

What was measured:
[1] = system: Plasmodium falciparum Sir2 (PF13_0152, Sir2A); assay: pfSir2 binders on small-molecule microarrays, primary screen, biochemical, small-molecule microarray, 635 nm fluorescence (AID 1098); conditions: small-molecule microarray binding, fluorescence 635 nm; higher = more signal;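 further: score merges spot fluorescence intensity with its signal-to-noise ratio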
[2] = small-molecule microarray binders of probe aDKK1, primary screen, biochemical, biotinylated probe, 635/667 nm fluorescence (AID 1099); conditions: higher = more signal;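 further: score merges 667nm spot fluorescence with signal to noise across triplicate slides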
[3] = small-molecule microarray binders of probe aCHRDL2, primary screen, biochemical, biotinylated probe, 635/667 nm fluorescence (AID 1100); conditions: higher = more signal
[4] = splicing luciferase reporter signal modulators, primary screen, spliceosome inhibition project, cell-based, HEK293, splice +/- reporter (AID 1101); conditions: luminescence, 24 h, higher = more signal, called active from +8 up or from −8 down;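 further: HEK293 cells carrying a splicing-competent luciferase reporter gene; test concentration not given here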
[5] = target: Fibroblast growth factor 10 (Homo sapiens) (UniProt O15520); assay: FGF10 binders on small-molecule microarrays, primary screen, biochemical, small-molecule microarray, 635 nm fluorescence (AID 1102); conditions: FGF10 binding, fluorescence 635 nm, higher = more signal
[6] = system: glycogen synthase kinase-3 (GSK3A per assay name; protocol says GSK3B); assay: GSK3 binders on small-molecule microarrays, primary screen, biochemical, small-molecule microarray, 635 nm fluorescence, GSK3A (AID 1103); conditions: small-molecule microarray binding, fluorescence 635 nm; higher = more signal; further: the record names both GSK3A and GSK3B
[7] = target: Epidermal growth factor receptor (Homo sapiens) (UniProt P00533); assay: EGFR binders on small-molecule microarrays, primary screen, biochemical, small-molecule microarray, 635 nm fluorescence (AID 1104); conditions: EGFR binding, higher = more signal;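 further: score merges 667 nm emission intensity with spot signal to noise over triplicate slides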
[8] = target: Follistatin-related protein 3 (Homo sapiens) (UniProt O95633); assay: FSTL3 binders on small-molecule microarrays, primary screen, biochemical, small-molecule microarray, 635 nm fluorescence (AID 1105); conditions: FSTL3 binding, higher = more signal;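 further: score merges emission near 667 nm and signal to noise per printed spot across three slides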
[9] = target: Dickkopf-related protein 1 (Homo sapiens) (UniProt O94907); assay: DKK1 binders on small-molecule microarrays, primary screen, biochemical, small-molecule microarray, 635 nm fluorescence scan (AID 1106); conditions: DKK1 binding, higher = more signal;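 further: score merges emission near 667 nm with signal to noise over three replicate slides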
[10] = system: Inhibin beta A chain (activin A); assay: INHBA (activin A) binders on microarrays, primary screen, biochemical, small-molecule microarray, 635 nm fluorescence scan (AID 1107); conditions: small-molecule microarray binding, higher = more signal;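 further: mouse activin A protein probed at 4.33 µg/mL on printed slides; score merges bound-protein fluorescence near 667 nm with spot signal-to-noise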
[11] = system: Human papillomavirus type 1a protein E7 (residues 44-93); assay: HPV1a E7 fragment binders on microarrays, primary screen, biochemical, small-molecule microarray, residues 44-93, 635 nm fluorescence (AID 1108); conditions: small-molecule microarray binding, fluorescence 635 nm; higher = more signal;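 further: E7 fragment applied at 1 µg/mL in TBST for 1 h at 4 C; score combines spot fluorescence with its signal to noise ratio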
[12] = modulators of HCV replicon luciferase signal, primary screen, HCV replication inhibitor project, Huh7 cells, luciferase reporter (AID 1109); conditions: 48 h, higher = more signal;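 further: huh7 hepatoma cells harbouring a luciferase neomycin HCV replicon reporter; luciferase luminescence as measure of HCV replicon replication; test concentration not given here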
[13] = target: Left-right determination factor 2 (Homo sapiens) (UniProt O00292); assay: LEFTY2 binders on small-molecule microarrays, primary screen, biochemical, small-molecule microarray, 635 nm fluorescence scan (AID 1110); conditions: LEFTY2 binding, higher = more signal
[14] = target: Calmodulin-1 (Homo sapiens) (UniProt P0DP23); assay: CALM1 binders on microarrays, EGTA buffer, profiling panel, biochemical, small-molecule microarray, Cy5-labelled CALM1 (AID 1111); conditions: Cy5-CALM1 binding fluorescence, higher = more signal;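 further: labelled calmodulin applied in Tris saline Tween buffer holding calcium plus EGTA and DTT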
[15] = target: Calmodulin-1 (Homo sapiens) (UniProt P0DP23); assay: calcium-bound CALM1 binders on microarrays, profiling panel, artefact control for SMM control-protein annotation, biochemical, small-molecule microarray, Cy5-labelled CALM1, plus calcium (AID 1112); conditions: Cy5-CALM1 binding fluorescence, higher = more signal;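 further: score merges spot fluorescence with signal to noise from triplicate slides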
[16] = small-molecule microarray binders of probe aWnt5a, primary screen, biochemical, biotinylated probe, 635/667 nm fluorescence (AID 1113); conditions: higher = more signal;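 further: score merges 667 nm fluorescence intensity with signal-to-noise per printed feature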
[17] = small-molecule microarray binders of probe aShh, primary screen, biochemical, biotinylated probe, 635/667 nm fluorescence (AID 1114); conditions: higher = more signal;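 further: probe is biotin-labelled aShh protein from a stem cell growth factor screen; measures binding of labelled protein to compounds printed on the slide; score merges feature fluorescence at 667 nm with signal-to-noise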
[18] = small-molecule microarray binders of probe aNog, primary screen, biochemical, biotinylated probe, 635/667 nm fluorescence (AID 1115); conditions: higher = more signal;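 further: probe is biotinylated aNog protein used at 0.15 µg/mL for 1 h at 4 C; z-score combines 667 nm fluorescence of each spot with its signal to noise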
[19] = target: Torsin-1A-interacting protein 1 (Homo sapiens) (UniProt Q5JTV8); assay: LAP1 binders from COS7 cell lysate, primary screen, small-molecule microarray, 635/667 nm fluorescence (AID 1116); conditions: COS7-hLAP1 lysate binding, 635 nm fluorescence, higher = more signal
[20] = target: Alpha-bungarotoxin (Bungarus multicinctus) (UniProt P60615); assay: alpha-bungarotoxin binders on microarray, profiling panel, artefact control for SMM control protein annotation, biochemical, small-molecule microarray, Alexa647 label, 635/667 nm fluorescence (AID 1117); conditions: alpha-BTX-A647 binding fluorescence, higher = more signal
Alpha-bungarotoxin (Bungarus multicinctus), sequence (P60615 whole entry, looked up): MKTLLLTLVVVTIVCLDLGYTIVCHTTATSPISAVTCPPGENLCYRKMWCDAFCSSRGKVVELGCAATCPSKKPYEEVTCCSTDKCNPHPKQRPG

Torsin-1A-interacting protein 1 (Homo sapiens), sequence (Q5JTV8 whole entry, looked up): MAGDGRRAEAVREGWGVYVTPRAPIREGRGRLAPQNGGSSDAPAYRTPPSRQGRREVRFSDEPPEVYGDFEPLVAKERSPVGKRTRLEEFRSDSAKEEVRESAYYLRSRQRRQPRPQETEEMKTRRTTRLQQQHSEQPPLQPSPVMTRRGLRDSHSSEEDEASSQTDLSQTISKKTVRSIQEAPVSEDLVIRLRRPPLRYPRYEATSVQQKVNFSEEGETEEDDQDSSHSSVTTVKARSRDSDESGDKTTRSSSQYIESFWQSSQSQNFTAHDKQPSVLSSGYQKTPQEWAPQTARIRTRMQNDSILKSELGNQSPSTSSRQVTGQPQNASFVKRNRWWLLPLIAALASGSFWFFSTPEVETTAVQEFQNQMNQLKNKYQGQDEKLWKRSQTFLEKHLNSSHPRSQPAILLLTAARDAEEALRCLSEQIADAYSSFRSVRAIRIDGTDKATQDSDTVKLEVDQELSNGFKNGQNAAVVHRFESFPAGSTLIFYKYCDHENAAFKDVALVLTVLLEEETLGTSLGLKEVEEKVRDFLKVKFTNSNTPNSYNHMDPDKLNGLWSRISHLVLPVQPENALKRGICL
Left-right determination factor 2 (Homo sapiens), sequence (O00292 whole entry, looked up): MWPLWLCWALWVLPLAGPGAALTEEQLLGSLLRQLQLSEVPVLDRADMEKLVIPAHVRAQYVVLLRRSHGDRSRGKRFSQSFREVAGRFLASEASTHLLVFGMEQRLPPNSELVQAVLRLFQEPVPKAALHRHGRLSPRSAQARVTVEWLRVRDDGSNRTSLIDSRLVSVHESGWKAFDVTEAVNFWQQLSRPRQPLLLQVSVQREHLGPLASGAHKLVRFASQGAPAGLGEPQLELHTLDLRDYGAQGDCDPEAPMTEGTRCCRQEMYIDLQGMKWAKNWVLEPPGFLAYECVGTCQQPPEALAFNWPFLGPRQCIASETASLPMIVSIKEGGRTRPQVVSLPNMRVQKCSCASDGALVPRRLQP
Fibroblast growth factor 10 (Homo sapiens), sequence (O15520 whole entry, looked up): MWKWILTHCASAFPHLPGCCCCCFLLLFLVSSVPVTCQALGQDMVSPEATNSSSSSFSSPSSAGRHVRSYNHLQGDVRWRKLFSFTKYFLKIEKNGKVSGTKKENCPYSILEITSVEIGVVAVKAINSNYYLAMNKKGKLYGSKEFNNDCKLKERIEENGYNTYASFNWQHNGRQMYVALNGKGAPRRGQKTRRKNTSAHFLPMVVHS
Epidermal growth factor receptor (Homo sapiens), sequence (P00533 whole entry, looked up): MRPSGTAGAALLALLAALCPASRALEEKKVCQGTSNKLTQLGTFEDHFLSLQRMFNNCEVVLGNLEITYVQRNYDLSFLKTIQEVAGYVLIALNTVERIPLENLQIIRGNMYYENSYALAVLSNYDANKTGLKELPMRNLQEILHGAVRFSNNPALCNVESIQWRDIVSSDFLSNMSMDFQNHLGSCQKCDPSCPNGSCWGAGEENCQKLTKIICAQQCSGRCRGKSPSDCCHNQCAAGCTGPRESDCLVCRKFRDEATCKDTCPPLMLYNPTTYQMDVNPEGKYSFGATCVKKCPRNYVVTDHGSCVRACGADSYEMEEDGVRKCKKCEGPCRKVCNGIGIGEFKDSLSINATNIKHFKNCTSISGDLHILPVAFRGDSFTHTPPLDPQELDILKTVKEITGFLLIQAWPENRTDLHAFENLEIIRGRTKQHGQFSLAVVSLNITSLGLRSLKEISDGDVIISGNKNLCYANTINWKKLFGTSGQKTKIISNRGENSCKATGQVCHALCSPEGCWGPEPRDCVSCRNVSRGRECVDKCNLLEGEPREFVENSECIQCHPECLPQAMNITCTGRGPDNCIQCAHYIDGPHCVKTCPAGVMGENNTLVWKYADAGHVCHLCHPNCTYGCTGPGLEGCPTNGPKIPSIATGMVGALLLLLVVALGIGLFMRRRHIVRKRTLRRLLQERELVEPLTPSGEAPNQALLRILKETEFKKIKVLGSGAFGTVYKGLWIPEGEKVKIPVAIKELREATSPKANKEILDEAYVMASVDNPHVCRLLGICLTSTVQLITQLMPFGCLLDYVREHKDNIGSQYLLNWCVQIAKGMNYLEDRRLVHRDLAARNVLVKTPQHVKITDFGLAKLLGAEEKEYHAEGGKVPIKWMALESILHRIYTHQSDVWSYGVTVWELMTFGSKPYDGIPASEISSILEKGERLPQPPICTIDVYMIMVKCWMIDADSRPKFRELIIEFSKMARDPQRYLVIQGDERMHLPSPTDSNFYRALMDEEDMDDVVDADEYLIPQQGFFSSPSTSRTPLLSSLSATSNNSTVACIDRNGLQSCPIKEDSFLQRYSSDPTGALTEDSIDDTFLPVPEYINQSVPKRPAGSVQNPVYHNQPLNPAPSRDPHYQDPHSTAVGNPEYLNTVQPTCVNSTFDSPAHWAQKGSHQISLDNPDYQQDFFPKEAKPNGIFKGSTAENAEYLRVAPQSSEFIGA
Dickkopf-related protein 1 (Homo sapiens), sequence (O94907 whole entry, looked up): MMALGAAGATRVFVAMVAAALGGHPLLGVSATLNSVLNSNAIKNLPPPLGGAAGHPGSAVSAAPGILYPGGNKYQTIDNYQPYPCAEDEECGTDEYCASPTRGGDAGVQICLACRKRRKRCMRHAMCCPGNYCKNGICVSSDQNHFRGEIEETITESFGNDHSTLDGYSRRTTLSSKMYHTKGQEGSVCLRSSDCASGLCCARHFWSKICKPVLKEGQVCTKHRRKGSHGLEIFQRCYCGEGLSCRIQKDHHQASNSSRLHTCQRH
Follistatin-related protein 3 (Homo sapiens), sequence (O95633 whole entry, looked up): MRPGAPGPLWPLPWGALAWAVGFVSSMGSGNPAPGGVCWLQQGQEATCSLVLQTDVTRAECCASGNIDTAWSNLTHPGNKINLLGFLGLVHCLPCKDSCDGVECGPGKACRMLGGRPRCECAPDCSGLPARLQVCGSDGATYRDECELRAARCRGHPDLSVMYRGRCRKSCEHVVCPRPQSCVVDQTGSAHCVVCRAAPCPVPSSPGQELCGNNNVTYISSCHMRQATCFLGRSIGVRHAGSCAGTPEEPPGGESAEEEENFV

CC(C)C(CO)N1C(=O)[C@@H]2C3C(=O)OCCC/C=C\[C@H]3OC23C=CCN(C(C)(C)C)C(=O)[C@@H]13 (stereo not given in full)
composite z-score [1]: 1.2
composite z-score [2]: -0.456
composite z-score [3]: -0.384
z-score [4]: 0.476 (inactive)
composite z-score [5]: -0.598
composite z-score [6]: 0.0664
composite z-score [7]: -0.44
composite z-score [8]: -0.504
composite z-score [9]: -0.268
composite z-score [10]: 1.05
composite z-score [11]: -0.0297
z-score [12]: -0.57
composite z-score [13]: -0.383
composite z-score [14]: -0.903
composite z-score [15]: -0.804
composite z-score [16]: -0.124
composite z-score [17]: 0.0141
composite z-score [18]: -0.368
composite z-score [19]: -0.24
composite z-score [20]: -1.54

C=C(/C(=C/C[C@H](OC(=O)c1ccncc1)c1ccc(CO)o1)c1cc(C(=O)OC)ccc1OC)C(C)C
composite z-score [1]: 0.805
composite z-score [2]: -0.0125
composite z-score [3]: -0.0735
z-score [4]: 0.174 (inactive)
composite z-score [5]: 0.909
composite z-score [6]: 0.851
composite z-score [7]: 0.0286
composite z-score [8]: 0.752
composite z-score [9]: 0.667
composite z-score [10]: 1.04
composite z-score [11]: 1.31
z-score [12]: -0.706
composite z-score [13]: 0.34
composite z-score [14]: -0.0383
composite z-score [15]: -0.748
composite z-score [16]: 0.0037
composite z-score [17]: 0.235
composite z-score [18]: -0.0247
composite z-score [19]: 0.602
composite z-score [20]: 0.0818

COCCOC(=O)N1C(=O)[C@@]2(c3ccccc31)[C@H](C(=O)N1CCN(c3ncccn3)CC1)[C@H]1C(=O)O[C@H](c3ccccc3)[C@H](c3ccccc3)N1[C@@H]2c1ccc(O)cc1
composite z-score [1]: 1.59
composite z-score [2]: 0.184
composite z-score [3]: 0.573
z-score [4]: 0.554 (inactive)
composite z-score [5]: 0.745
composite z-score [6]: 0.53
composite z-score [7]: 0.0611
composite z-score [8]: -0.11
composite z-score [9]: 0.278
composite z-score [10]: -0.66
composite z-score [11]: 0.97
z-score [12]: -1.57
composite z-score [13]: 0.256
composite z-score [14]: 0.949
composite z-score [15]: 0.166
composite z-score [16]: -0.0735
composite z-score [17]: 0.191
composite z-score [18]: 0.893
composite z-score [19]: 0.482
composite z-score [20]: 1.72

COC(=O)[C@@]1(Cc2ccc(F)cc2)[C@H]2c3cc(C(=O)N4CCCC4)n(CCN4CNCC4=O)c3C[C@H]2CN1C(=O)c1ccccc1
composite z-score [1]: 1.51
composite z-score [2]: 0.845
composite z-score [3]: 0.82
z-score [4]: 1.64 (inactive)
composite z-score [5]: -0.142
composite z-score [6]: 1.26
composite z-score [7]: -0.472
composite z-score [8]: 0.131
composite z-score [9]: -1.29
composite z-score [10]: 0.781
composite z-score [11]: 1.44
z-score [12]: -1.8
composite z-score [13]: -1
composite z-score [14]: -0.606
composite z-score [15]: -0.234
composite z-score [16]: 0.307
composite z-score [17]: 0.151
composite z-score [18]: -0.158
composite z-score [19]: 2.1
composite z-score [20]: 1.07

CC1=C([C@H](O)CCc2ccccc2)[C@H](CO)[C@@H]2C(=O)N(C)C(=O)[C@@H]2C1
composite z-score [1]: 0.843
composite z-score [2]: -0.173
composite z-score [3]: -0.495
z-score [4]: 0.626 (inactive)
composite z-score [5]: 0.383
composite z-score [6]: 0.271
composite z-score [7]: 0.243
composite z-score [8]: 0.491
composite z-score [9]: 0.446
composite z-score [10]: 0.162
composite z-score [11]: 0.305
z-score [12]: -0.581
composite z-score [13]: 0.392
composite z-score [14]: 0.489
composite z-score [15]: -0.905
composite z-score [16]: -0.197
composite z-score [17]: -0.262
composite z-score [18]: -0.416
composite z-score [19]: 0.185
composite z-score [20]: 0.224

COCCCNC(=O)[C@]1(CCS(=O)(=O)c2ccccc2)N=C(c2ccc(OCCCO)cc2)O[C@@H]1c1ccccc1N=[N+]=[N-]
composite z-score [1]: 1.47
composite z-score [2]: 1.1
composite z-score [3]: 0.698
z-score [4]: 0.409 (inactive)
composite z-score [5]: 1.16
composite z-score [6]: 1.29
composite z-score [7]: 0.151
composite z-score [8]: 0.735
composite z-score [9]: -0.262
composite z-score [10]: 0.963
composite z-score [11]: 1.23
z-score [12]: -0.562
composite z-score [13]: -0.0904
composite z-score [14]: 2.09
composite z-score [15]: 0.893
composite z-score [16]: 0.0988
composite z-score [17]: 0.203
composite z-score [18]: 0.698
composite z-score [19]: -0.342
composite z-score [20]: 2.68
